Results reported in PubChem BioAssay (NCI).
The panel holds about 83,000 compounds, 20% with a hit somewhere; the sample as a whole holds those more often.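 How to read the values: 0–100, growth inhibition (40 = 60% inhibited); 0, no net growth; -100 to 0, cell death (-40 = 40% of starting cells died; -100 = all dead).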 Values without a mark were called inactive. The source made the active and inactive calls. The calls were made as follows: active = growth percent below 10; inactive = the rest.

What was measured:
Assay in all cases: NCI-60 one-dose screen, 48 h (100 = growth as untreated, 0 = no growth, -100 = all killed)
Conditions in all cases: 10 µM unless noted
NCI-H23 lung = system: NCI-H23 lung
NCI-H226 lung = system: NCI-H226 lung
NCI-H322M lung = system: NCI-H322M lung
HOP-62 NSCLC = system: HOP-62 NSCLC
NCI-H460 lung = system: NCI-H460 lung
HOP-92 NSCLC = system: HOP-92 NSCLC
NCI-H522 lung = system: NCI-H522 lung
A549/ATCC NSCLC = system: A549/ATCC NSCLC
786-0 renal = system: 786-0 renal
COLO 205 colon = system: COLO 205 colon
DU-145 prostate = system: DU-145 prostate
K-562 leukemia = system: K-562 leukemia
MALME-3M melanoma = system: MALME-3M melanoma
MDA-MB-231 breast = system: MDA-MB-231 breast
RXF 393 renal = system: RXF 393 renal
SF-268 CNS = system: SF-268 CNS
SF-295 CNS = system: SF-295 CNS
SF-539 CNS = system: SF-539 CNS
UACC-257 melanoma = system: UACC-257 melanoma
M14 melanoma = system: M14 melanoma

Compound	growth (NCI-H23 lung)	growth (NCI-H226 lung)	growth (NCI-H322M lung)	growth (HOP-62 NSCLC)	growth (NCI-H460 lung)	growth (HOP-92 NSCLC)	growth (NCI-H522 lung)	growth (A549/ATCC NSCLC)	growth (786-0 renal)	growth (COLO 205 colon)	growth (DU-145 prostate)	growth (K-562 leukemia)	growth (MALME-3M melanoma)	growth (MDA-MB-231 breast)	growth (RXF 393 renal)	growth (SF-268 CNS)	growth (SF-295 CNS)	growth (SF-539 CNS)	growth (UACC-257 melanoma)	growth (M14 melanoma)
Cc1nc2sc(C(=O)Nc3cccc4ncccc34)c(N)c2cc1C(C)O (stereo not given)	80.4%	85.1%	79.7%	68.1%	80.9%	70.5%	34.7%	81.3%	86.2%	107%	109%	28.8%	74.5%	76.1%	70.1%	87.7%	59.8%	82.4%	75.9%	62%
COc1ccc2c(c1)CCNC21C(=O)Nc2c(Br)cc(Br)cc21 (stereo not given)	98.4%	101%	90.3%	86.1%	101%	93.2%	91.6%	99.2%	94.8%	112%	110%	98.8%	88.3%	74.7%	133%	100%	103%	94%	100%	97.7%
Nc1c(C(=O)Nc2ccncc2)sc2nc3c(cc12)CCCCCCCC3	-63.2% (active)	17.6%	-54.4% (active)	-74.2% (active)	-66.7% (active)	-76.2% (active)	-84.9% (active)	-62.7% (active)	-93.9% (active)	-83.2% (active)	-75.5% (active)	-52% (active)	-84.6% (active)	-72.7% (active)	-80.6% (active)	-62.4% (active)	-77% (active)	-91.7% (active)	-75.7% (active)	-80.1% (active)
